Measurements reported in PubChem BioAssay AID1159580 (chemical genetic matrix, 2015).
Hit rate of the full screen: of about 5,500 compounds, about 2,000 (36%) were called active. Another 18% or so got no clear call; they are omitted. No stated cut-off is given here; in the data, active means normalized growth mostly below about 0.91 (no sharp cut-off); inconclusive means no clear call, values can overlap the other calls; inactive means mostly above about 0.92. The list shows a part of the results.

Assay: chemical genetic growth profiling, strain panel (AID 1159580);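 further: tested at 20 µM; growth read once vehicle control cultures reached saturation at 30 °C; 1 = growth at the plate median or of vehicle wells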
Conditions: S. cerevisiae deletion strains, growth OD

Measured: normalized growth

Cc1csc(NC(=O)Nc2ccc(C(F)(F)F)cc2)c1
active: locus YHR205W, strain SCH9, stronger effect = lower value 0.453 | locus YLR113W, strain HOG1, stronger effect = lower value 0.803 | locus YLR133W, strain CKI1, stronger effect = lower value 0.675 | locus YPL256C, strain CLN2, stronger effect = lower value 0.857
inactive: locus YAR019C, strain CDC15, stronger effect = lower value 0.971 | locus YBL105C, strain PKC1, stronger effect = lower value 0.98 | locus YBR135W, strain CKS1, stronger effect = lower value 0.963 | locus YBR136W, strain MEC1, stronger effect = lower value 0.98 | locus YBR160W, strain CDC28, stronger effect = lower value 0.975 | locus YDL017W, strain CDC7, stronger effect = lower value 0.977 | locus YDL028C, strain MPS1, stronger effect = lower value 0.981 | locus YDL101C, strain DUN1, stronger effect = lower value 1.02 | locus YDL108W, strain KIN28, stronger effect = lower value 0.973 | locus YDL132W, strain cdc53, stronger effect = lower value 0.97 | locus YDL214C, strain PRR2, stronger effect = lower value 0.783 | locus YDR052C, strain DBF4, stronger effect = lower value 0.989 | locus YDR054C, strain cdc34, stronger effect = lower value 0.95 | locus YDR226W, strain ADK1, stronger effect = lower value 0.975 | locus YDR477W, strain SNF1, stronger effect = lower value 0.804 | locus YER123W, strain YCK3, stronger effect = lower value 0.735 | locus YER133W, strain GLC7, stronger effect = lower value 0.848 | locus YFL009W, strain cdc4, stronger effect = lower value 0.97 | locus YFL029C, strain CAK1, stronger effect = lower value 0.958 | locus YFR003C, strain YPI1, stronger effect = lower value 0.972 | locus YFR019W, strain FAB1, stronger effect = lower value 0.801 | locus YFR028C, strain CDC14, stronger effect = lower value 0.951 | locus YGR040W, strain KSS1, stronger effect = lower value 0.848 | locus YGR052W, strain FMP48, stronger effect = lower value 0.946 | locus YGR092W, strain DBF2, stronger effect = lower value 0.781 | locus YHR030C, strain SLT2, stronger effect = lower value 0.891 | locus YHR079C, strain IRE1, stronger effect = lower value 0.876 | locus YHR082C, strain KSP1, stronger effect = lower value 0.893 | locus YIL147C, strain SLN1, stronger effect = lower value 0.978 | locus YJL095W, strain BCK1, stronger effect = lower value 0.896 | locus YJL128C, strain PBS2, stronger effect = lower value 0.932 | locus YJL157C, strain FAR1, stronger effect = lower value 0.718 | locus YJR016C, strain ILV3, stronger effect = lower value 0.978 | locus YJR066W, strain TOR1 (second series), stronger effect = lower value 0.848 | locus YJR066W, strain TOR1, stronger effect = lower value 0.935 | locus YKL048C, strain ELM1, stronger effect = lower value 0.928 | locus YKL067W, strain YNK1, stronger effect = lower value 0.805 | locus YKL101W, strain HSL1, stronger effect = lower value 0.821 | locus YKL193C, strain SDS22, stronger effect = lower value 0.969 | locus YKL203C, strain TOR2, stronger effect = lower value 0.907 | locus YLR403W, strain SFP1, stronger effect = lower value 0.704 | locus YML070W, strain DAK1, stronger effect = lower value 0.755 | locus YMR001C, strain CDC5, stronger effect = lower value 0.966 | locus YMR205C, strain PFK2 (second series), stronger effect = lower value 0.832 | locus YMR277W, strain FCP1, stronger effect = lower value 0.965 | locus YNL006W, strain LST8, stronger effect = lower value 0.99 | locus YNL020C, strain ARK1, stronger effect = lower value 0.753 | locus YNL161W, strain CBK1, stronger effect = lower value 0.982 | locus YNL183C, strain NPR1, stronger effect = lower value 0.878 | locus YNL207W, strain RIO2, stronger effect = lower value 0.965 | locus YNL222W, strain SSU72, stronger effect = lower value 0.967 | locus YNL307C, strain MCK1 (second series), stronger effect = lower value 0.708 | locus YOL078W, strain AVO1, stronger effect = lower value 0.964 | locus YOL136C, strain PFK27, stronger effect = lower value 0.739 | locus YOR061W, strain CKA2, stronger effect = lower value 0.714 | locus YOR119C, strain RIO1, stronger effect = lower value 0.928 | locus YOR231W, strain MKK1, stronger effect = lower value 0.864 | locus YOR329C, strain SCD5, stronger effect = lower value 0.978 | locus YPL031C, strain PHO85, stronger effect = lower value 0.773 | locus YPL153C, strain RAD53, stronger effect = lower value 0.868 | locus YPL204W, strain HRR25, stronger effect = lower value 0.902 | locus YPL209C, strain IPL1, stronger effect = lower value 0.958 | locus YPR025C, strain CCL1, stronger effect = lower value 0.963 | locus YPR106W, strain ISR1, stronger effect = lower value 0.971 | locus YPR111W, strain DBF20, stronger effect = lower value 0.966 | strain NNK1, stronger effect = lower value 0.971 | strain TSCII, stronger effect = lower value 0.968
